PubChem BioAssay
The source made the active and inactive calls. No rule for the calls is given here.

Biological target: Pantothenate synthetase (Mycobacterium tuberculosis (strain ATCC 25618 / H37Rv)) (UniProt P9WIL5)
Test: Recombinant Mtb pantothenate synthetase (PanC) inhibitors, coupled enzyme, confirmatory (AID 375);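 also: 0% = full reaction with vehicle and 100% = no enzyme background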
Conditions: coupled enzyme assay; at 10 µM, stronger effect = higher value

Sequence of Pantothenate synthetase (Mycobacterium tuberculosis (strain ATCC 25618 / H37Rv)) (P9WIL5 whole entry, looked up): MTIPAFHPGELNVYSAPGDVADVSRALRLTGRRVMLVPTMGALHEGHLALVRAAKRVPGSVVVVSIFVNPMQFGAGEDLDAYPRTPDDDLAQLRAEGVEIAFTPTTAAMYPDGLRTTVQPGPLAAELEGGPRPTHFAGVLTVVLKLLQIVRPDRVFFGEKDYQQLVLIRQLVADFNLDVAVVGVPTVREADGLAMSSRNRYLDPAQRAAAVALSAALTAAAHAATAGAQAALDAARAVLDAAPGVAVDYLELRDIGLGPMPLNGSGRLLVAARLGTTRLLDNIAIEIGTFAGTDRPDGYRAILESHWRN

| Structure (SMILES) | inhibition |
| --- | --- |
| COc1ccc(OC)c(C(=O)CSc2nc3ncccc3[nH]2)c1 | 0% (inactive) |
| CCOC(=O)c1ccc(N2C(=O)CC(Sc3nnc(C)s3)C2=O)cc1 (stereo not drawn) | 0% (inactive) |
| COc1ccc(CCNC(=O)c2ccncc2)cc1OC | 4% (inactive) |
| CCn1cc(C(=O)NC2CCc3ccccc32)c(=O)c2ccc(C)nc21 (stereo not drawn) | 0% (inactive) |
| Cc1nn(C)cc1C1C2=C(CC(C)(C)CC2=O)OC2=C1C(=O)CC(C)(C)C2 | 0% (inactive) |
| Cc1ccc(N2CCN(c3ccc(C)cc3)C(CC(=O)O)C2=O)cc1 (stereo not drawn) | 7% (inactive) |
| C=C(C)C1Cc2c(C)nn(-c3nc(C)cc(C)n3)c2C1 (stereo not drawn) | 0% (inactive) |
| COc1ccc(NC(=O)C(C)Oc2ccc(/C(C)=N\O)cc2)cc1 (stereo not drawn) | 0% (inactive) |
| O=C1c2ccccc2S(=O)(=O)N1CC(O)Cn1c2ccccc2c2ccccc21 (stereo not drawn) | 0% (inactive) |
| CCCCn1c(CNC(=O)CCC)nc2ccccc21 | 4% (inactive) |
| C=CCn1c(SCC(=O)O)nnc1-c1cccc(Cl)c1 | 0% (inactive) |
| CSC(=O)CC(=O)NC(=O)c1ccccc1 | 1% (inactive) |
| N#Cc1c(/N=C/c2ccco2)sc2c1CCC2 | 0% (inactive) |
| CC(Oc1ccccc1)C(=O)NC1CC(C)(C)NC(C)(C)C1 (stereo not drawn) | 0% (inactive) |
| COC(=O)c1cc(NC(=O)C2COc3ccccc3O2)cc(C(=O)OC)c1 (stereo not drawn) | 0% (inactive) |
| c1ccc(CCNc2ccc3nncn3n2)cc1 | 2% (inactive) |
| O=C(CSCc1cnn(-c2ccccc2)c1-n1cccc1)NCC1CCCO1 (stereo not drawn) | 4% (inactive) |
| c1ccc(Oc2ccc(-n3cnnn3)cc2)cc1 | 3% (inactive) |
